# Legend:
# Experiment in all cases: growth inhibition (% activity, log2 RLU normalised to DMSO / staurosporine); higher = more growth inhibition
# Settings in all cases: 33 µM
# DIPGX29 = tested on: DIPGX29 (H3.3 K27M diffuse intrinsic pontine glioma line)
# Procedure, shortened: (§1)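 Approved drugs were tested in triplicate at a single final concentration of about 33 μM for 7 days at 37 °C, 5% CO2, on pHGG cell lines and H9-derived neural stem cells. Readout was CellTiter-Glo luminescence, log2-transformed and scaled per plate to % activity between solvent and positive control wells. The median over replicates gives the growth-inhibition value.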
# DIPGX37 = tested on: DIPGX37 (H3.3 K27M diffuse intrinsic pontine glioma line)
# Procedure, shortened: as §1
# DIPGX7 = tested on: DIPGX7 (H3.3 K27M diffuse intrinsic pontine glioma line)
# Procedure, shortened: as §1
# DIPGX9 = tested on: DIPGX9 (diffuse intrinsic pontine glioma line)
# Procedure, shortened: as §1
# HGGX39 = tested on: HGGX39 (paediatric high-grade glioma line)
# Procedure, shortened: as §1
# HGGX6 = tested on: HGGX6 (H3.3 G34R paediatric high-grade glioma line)
# Procedure, shortened: as §1
# HNSC = tested on: HNSC
# Procedure, shortened: as §1
# SUDIPGIV = tested on: SUDIPGIV (diffuse intrinsic pontine glioma line)
# Procedure, shortened: as §1
# SUDIPGVI = tested on: SUDIPGVI (diffuse intrinsic pontine glioma line)
# Procedure, shortened: as §1
# SUDIPGXIII = tested on: SUDIPGXIII (diffuse intrinsic pontine glioma line)
# Procedure, shortened: as §1
Structure (SMILES),growth inhibition (DIPGX29),growth inhibition (DIPGX37),growth inhibition (DIPGX7),growth inhibition (DIPGX9),growth inhibition (HGGX39),growth inhibition (HGGX6),growth inhibition (HNSC),growth inhibition (SUDIPGIV),growth inhibition (SUDIPGVI),growth inhibition (SUDIPGXIII)
CCN(CC)C(=S)SSC(=S)N(CC)CC,1.19%,3.53%,5.8%,10.8%,3.44%,3.72%,50%,-0.505%,1.15%,0.0312%
Cc1cccc(CN2CCN(C(c3ccccc3)c3ccc(Cl)cc3)CC2)c1 (stereo not given),6.1%,6.46%,7.93%,8.12%,6.5%,7.41%,3.84%,25.4%,4.9%,4.67%
COC(=O)CCc1ccc(OCC(O)CNC(C)C)cc1 (stereo not given),0.107%,1.63%,0.0919%,0.526%,0.823%,1.03%,-0.617%,-1.21%,1.48%,0.0941%
Nc1nc(=O)n([C@@H]2CS[C@H](CO)O2)cc1F,0.68%,3.05%,1.33%,1.75%,1.6%,0.276%,0.206%,-0.429%,2.25%,-2.25%
CCCCCCOC(=O)NC(=N)c1ccc(NCc2nc3cc(C(=O)N(CCC(=O)OCC)c4ccccn4)ccc3n2C)cc1,0.869%,2.08%,1.77%,1.32%,1.62%,2.11%,1.37%,0.438%,2.67%,-16.9%
O=C(Oc1ccccc1C(=O)O)c1ccccc1O,-4.53%,-1.4%,0.584%,-2.94%,-1.64%,-6.45%,9.98%,-3.17%,-8.34%,-0.246%
Cc1cc(=O)n(-c2ccccc2)n1C,-0.731%,-0.447%,-1.9%,0.213%,-0.272%,-0.826%,-1.87%,0.134%,0.115%,0.666%
O=C(CCCN1CCN(c2ccccn2)CC1)c1ccc(F)cc1,1.87%,0.83%,5.21%,1.29%,4.4%,3.31%,1.17%,0.0159%,-3.95%,2.26%
C=C1/C(=C\C=C2/CCC[C@]3(C)[C@@H]([C@H](C)/C=C/[C@H](C)C(C)C)CC[C@@H]23)C[C@@H](O)C[C@@H]1O,0.433%,1.95%,5.3%,2.6%,3.71%,2.65%,3.33%,0.335%,1.4%,1.03%
CC(C)Cn1cnc2c(N)nc3ccccc3c21,0.9%,3.11%,0.885%,0.567%,1.26%,2.84%,0.687%,0.0825%,3.61%,0.156%
Nc1ccn([C@H]2CC[C@@H](CO)O2)c(=O)n1,1.28%,0.314%,0.245%,2.8%,6.49%,1.48%,17.8%,15.2%,0.499%,1.84%
N=c1nc(N2CCCCC2)cc(N)n1O,0.473%,-0.191%,0.732%,-0.0641%,-0.0574%,-3.42%,1.05%,-0.657%,1.35%,-1.69%
CCN[C@H]1C[C@H](C)S(=O)(=O)c2sc(S(N)(=O)=O)cc21,1.81%,-1.68%,1.05%,0.778%,2.3%,0.627%,4.56%,-0.668%,4.36%,0.067%
C=C1/C(=C\C=C2/CCC[C@]3(C)[C@@H]([C@H](C)CCCC(C)(C)O)CC[C@@H]23)C[C@@H](O)C[C@@H]1O,2.73%,4.49%,6.36%,1.22%,5.14%,4.52%,2.64%,9.51%,2.83%,-1.15%
CNC(=O)c1cc(Oc2ccc(NC(=O)Nc3ccc(Cl)c(C(F)(F)F)c3)c(F)c2)ccn1,4.67%,2.29%,3.66%,2.56%,5.15%,5.99%,39.1%,1.19%,4.32%,59.3%
O=C([O-])C(O)[C@H](O)[C@@H](O)[C@H](O)[C@H](O)CO.O=C([O-])C(O)[C@H](O)[C@@H](O)[C@H](O)[C@H](O)CO.[Ca+2] (stereo not given in full),2.16%,4.54%,2.65%,1.24%,2.2%,1.87%,2.4%,0.563%,2.72%,-0.395%
CNC[C@H](O)c1cccc(O)c1,0.744%,-0.539%,2.1%,0.894%,4.28%,0.958%,3.62%,0.826%,0.615%,0.446%
CCCc1ncc(C[n+]2ccccc2C)c(N)n1,-4.8%,-1.21%,-0.627%,-2.23%,-2.8%,-3.52%,7.92%,-2.86%,-5.24%,0.241%
C[C@H](N)[C@H](O)c1cccc(O)c1,2.35%,0.0235%,1.7%,1.54%,5.08%,0.73%,3.77%,1.73%,4.42%,1.04%
CCCN(CCC)CCc1cccc2c1CC(=O)N2,-1.21%,-2.23%,1.15%,0.189%,2.83%,-2.51%,0.584%,0.852%,2.13%,-0.826%
CO[C@H]1C[C@@H]2CC[C@@H](C)[C@@](O)(O2)C(=O)C(=O)N2CCCC[C@H]2C(=O)O[C@H]([C@H](C)C[C@@H]2CC[C@@H](O)[C@H](OC)C2)CC(=O)[C@H](C)/C=C(\C)[C@@H](O)[C@@H](OC)C(=O)[C@H](C)C[C@H](C)/C=C/C=C/C=C/1C,6.5%,0.955%,6.15%,16.4%,10.5%,10.3%,10.4%,4.5%,6.53%,0.792%
Nc1ccn(C2CSC(CO)O2)c(=O)n1 (stereo not given),0.0189%,0.319%,-0.231%,0.518%,0.787%,-0.895%,1.26%,-0.385%,1.46%,0.705%

Structure (SMILES),growth inhibition (DIPGX29),growth inhibition (DIPGX37),growth inhibition (DIPGX7),growth inhibition (DIPGX9),growth inhibition (HGGX39),growth inhibition (HGGX6),growth inhibition (HNSC),growth inhibition (SUDIPGIV),growth inhibition (SUDIPGVI),growth inhibition (SUDIPGXIII)
C#C[C@]1(OC(C)=O)CC[C@H]2[C@@H]3CCC4=C[C@@H](OC(C)=O)CC[C@@H]4[C@H]3CC[C@@]21C,0.289%,0.452%,-1.67%,1.3%,-0.196%,0.0724%,1.57%,-1.23%,1.15%,1.62%
O=C(O)c1ccccc1,-1.57%,1.08%,-0.546%,-0.0449%,0.585%,-1.44%,1.02%,1.15%,-2.88%,1.73%
COC1C(O)CC(=O)OC(C)CC=CC=CC(OC2CCC(N(C)C)C(C)O2)C(C)CC(CC=O)C1OC1OC(C)C(OC2CC(C)(O)C(O)C(C)O2)C(N(C)C)C1O (stereo not given),0.981%,1.73%,-0.322%,0.622%,1.26%,1.89%,-0.2%,-0.377%,1.86%,0.183%
O=C(O)c1ccc(-n2nc(-c3ccccc3O)nc2-c2ccccc2O)cc1,-3.59%,-2.58%,0.0493%,-2.68%,-2%,-3.44%,1.36%,-5.33%,-6.58%,0.207%
O=C(N[C@H](CO)[C@H](O)c1ccc([N+](=O)[O-])cc1)C(Cl)Cl,-0.766%,2.12%,-0.167%,-0.0638%,1.67%,-1.13%,3.64%,-0.734%,0.976%,-0.883%
O=C(c1ccccc1)c1ccc2n1CCC2C(=O)O (stereo not given),1.07%,-0.408%,0.977%,-1.13%,-0.11%,1.54%,-1.61%,-5.47%,0.251%,0.0715%
O=C1CCC(N2C(=O)c3ccccc3C2=O)C(=O)N1 (stereo not given),-2.65%,-1.06%,-0.846%,-1.66%,-0.665%,-1.64%,-7.47%,-2.51%,-2.2%,-0.0477%
CN(Cc1ccc(C(C)(C)C)cc1)Cc1cccc2ccccc12,1.43%,0.769%,0.907%,2.12%,3.22%,1.49%,0.815%,3.24%,3.2%,1.08%
CC(=O)NC[C@H]1CN(c2ccc(N3CCOCC3)c(F)c2)C(=O)O1,0.341%,-2.02%,0.521%,1.07%,3.34%,1.89%,6.16%,4.69%,1.21%,1.55%
CCC(=O)OCC(=O)[C@@]1(OC(=O)CC)[C@@H](C)C[C@H]2[C@@H]3CCC4=CC(=O)C=C[C@]4(C)[C@@]3(Cl)[C@@H](O)C[C@@]21C,2.67%,-2.69%,1.9%,4.04%,3.24%,1.72%,0.321%,-1.55%,-0.46%,0.862%
COc1ccc(-c2nc3ccc(C4=NNC(=O)CC4C)cc3[nH]2)cc1 (stereo not given),0.372%,2.28%,1.98%,1.28%,3.99%,2.72%,3%,5.46%,-4.45%,0.884%
CC(=O)[C@H]1CC[C@H]2[C@@H]3CCC4=CC(=O)CC[C@]4(C)[C@H]3CC[C@]12C,1.09%,3.02%,4.3%,2%,4.64%,5.84%,2.02%,-1.26%,1.04%,1.18%
CCOC(=O)O[C@]1(C(=O)OCCl)CC[C@H]2[C@@H]3CCC4=CC(=O)C=C[C@]4(C)[C@H]3[C@@H](O)C[C@@]21C,1.63%,4.19%,2.28%,3.44%,2.53%,2.56%,1.32%,-2.17%,3.04%,-2.19%
O=c1c(-c2ccc(O)cc2)coc2cc(O)ccc12,-1.42%,-0.456%,-0.191%,-0.874%,1.36%,-0.307%,-2.12%,-0.853%,-1.44%,0.974%
O=C1O[C@H]([C@@H](O)CO)C(O)=C1O,-0.099%,2.39%,0.0255%,-1.21%,1.99%,-2.25%,2.06%,0.144%,-0.209%,-0.259%
N[C@@H](Cc1ccc(O)c(O)c1)C(=O)O,-0.663%,0.423%,-0.313%,0.542%,2.68%,1.4%,0.395%,-0.394%,-1.98%,-0.139%
N=C(N)NC(=N)NCCc1ccccc1,2.55%,2.09%,2.16%,3.4%,3.43%,1.66%,13%,3.22%,7.27%,2.1%
COC(=O)[C@H](Cc1ccccc1)NC(=O)[C@@H](N)CC(=O)O,-2.32%,-1.81%,-2.17%,-2.28%,-1.24%,0.801%,-5.7%,-2.58%,-1.43%,-6.7%
CCc1oc2ccccc2c1C(=O)c1cc(Br)c(O)c(Br)c1,-0.0876%,0.798%,-0.0754%,-1.64%,-0.416%,0.0697%,-1.55%,-0.229%,0.671%,2.79%
CCCS(=O)(=O)Nc1ccc(F)c(C(=O)c2c[nH]c3ncc(-c4ccc(Cl)cc4)cc23)c1F,0.0739%,1.21%,-0.987%,0.227%,-0.449%,2.46%,10.9%,-3.02%,1.21%,1.79%
NNC(=O)c1ccncc1,3.87%,-2.25%,1.93%,0.954%,0.333%,-0.478%,44.1%,3.88%,-2.88%,-0.311%

# Source: the supplement of paper PMC8253809
